Several values for one entry are separate records, joined by “and”; a condition that tells them apart may be missing. Equal values may be shown once. This is part of a sample that, as a whole, favours compounds with a hit. Of some 83,000 tested, about 20% had one in any assay.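 Activity criterion: percent growth below 10, measured after cells in 96-well plates were exposed to a single compound concentration for 48 hours.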 Activity calls are given as the source filed them.
tested on: 786-0 renal; assay: NCI-60 one-dose screen, 48 h (100 = growth as untreated, 0 = no growth, -100 = all killed); details: 10 µM unless noted

Row | SMILES | growth
1 | O=C(CSc1nc2ccccc2c(=O)[nH]1)Nc1ccccc1C(=O)O | 107% (inactive)
2 | Cn1cc(-c2cc(N)n3nc(-c4c[nH]c5ccccc45)cc3n2)c2ccccc21 | -81.6% (active)
3 | Cc1cccc(/C=C/c2ccc(NC(=S)NCCCCN(C)C)cc2)c1 | -57.4% (active)
4 | Cc1ccc(N=Nc2c(N)nn3c(-c4cc5ccccc5oc4=O)ccnc23)cc1 | 53.4% (inactive)
5 | O=C(Nc1nc2ccccc2s1)Nc1ccccc1Cl | 41% (inactive)
6 | COc1ccc(NC(=O)CSc2nnc(-c3ccc(-c4nc5ccc(Cl)cc5[nH]4)cc3)o2)cc1 | -64.4% (active)
7 | O=C1Nc2cc(-c3ccc(NS(=O)(=O)c4ccc(C(F)(F)F)cc4)cc3)ccc2/C1=C/c1ccc[nH]1 | 40.8% (inactive)
8 | COc1ccc(Nc2nnc(-c3c[nH]c4ccccc34)o2)cc1 | 91.9% (inactive)
9 | Cn1cc(-c2cc(N)n3nc(-c4c[nH]c5ccc(F)cc45)cc3n2)c2cccnc21 | -95.2% (active)
10 | O=C(NN1C(=O)/C(=C/C=C/c2ccc([N+](=O)[O-])o2)SC1=S)c1ccc([N+](=O)[O-])cc1 | -80.1% (active)
11 | CN1C(=O)/C(=C/c2ccco2)S/C1=N/c1nccs1 | 97.6% (inactive)
12 | N#C/C(=C/c1ccc([N+](=O)[O-])cc1)c1nnc(NC(=O)c2ccc(-n3c(=O)[nH]c4ccccc4c3=O)cc2)s1 | 104% (inactive)
13 | O=C(CSc1nnc(-c2ccc(-c3nc4ccc(Cl)cc4[nH]3)cc2)o1)Nc1ccccc1 | -59% (active)
14 | Cc1cccc(NCC(=O)N2CCN(c3ncnc4c3cnn4-c3ccccc3)CC2)c1 | 80.8% (inactive)
15 | O=C(N/N=C/c1ccc(Br)o1)c1[nH]c2ccc(Br)cc2c1-c1ccccc1 | -52.7% (active)
16 | CCCCCCCCc1ccc(C(=O)Nc2ccc(C)c(OP(=O)(O)O)c2)cc1 | 83.6% (inactive)
17 | Cn1cc(-c2cc3nc(-c4cn(C)c5ncc(Br)cc45)cc(N)n3n2)c2cc(F)ccc21 | -5.13% (active)
18 | O=C1Nc2ccccc2/C1=C/C(=O)c1cc2ccccc2oc1=O | 117% (inactive)
19 | c1n[nH]cc1-c1nc2ccc3cn[nH]c3c2c2c1CCCC2 | 110% (inactive)

Row | SMILES | growth
20 | CN1C(=O)C(O)(CC(=O)c2cc3ccccc3oc2=O)c2ccccc21 (stereo unspecified) | 105% (inactive)
21 | O=C(CCl)Nc1ccc(C(=O)/C=C/c2cc3ccccc3nc2Cl)cc1 | -41.7% (active) and 23.9% (inactive)
22 | Cc1cc(C2(c3cc(C)c(OCC(O)CNc4c(C)n(C)n(-c5ccccc5)c4=O)cc3C(C)C)OC(=O)c3ccccc32)c(C(C)C)cc1OCC(O)CNc1c(C)n(C)n(-c2ccccc2)c1=O (stereo unspecified) | 24.2% (inactive)
23 | Cn1cc(-c2cc(N)n3nc(-c4c[nH]c5ccccc45)cc3n2)c2cc(Br)ccc21 | -73.7% (active)
24 | CCC(=O)c1c2c(c3ccc4c5ccccc5ccc4n13)C(=O)c1ccccc1C2=O | 96.4% (inactive)
25 | CS(=O)(=O)Nc1cc(-c2ccc3ncnc(Nc4ccc(OCc5cccnc5)c(Cl)c4)c3c2)cnc1Cl | 2.08% (active)
26 | Cn1cc(-c2cc(N)n3nc(-c4c[nH]c5ccccc45)cc3n2)c2cc(Cl)ccc21 | -67.8% (active)
27 | COc1ccc(N=Nc2c(N)nn3c(N)c(C#N)c(-c4ccc(C)cc4)nc23)cc1 | 80.9% (inactive)
28 | COc1ccc(C(=O)/C=C/c2ccc3c(c2)OCCO3)cc1S(N)(=O)=O | 76.5% (inactive)
29 | CCCCC[C@@H]1C/C=C(\C)[C@@H](O)C(C)(C)C(=O)[C@@H](C)/C=C(\C)[C@@H]2C[C@H](O)C[C@](O)(CC(=O)O1)O2 | 65.8% (inactive)
30 | CC(C)(C)c1ccc(OCc2nc3ccccc3n2-c2cccc(N)c2)cc1 | 80.9% (inactive) and 102% (inactive)
31 | O=C1/C(=C/c2cnc(-c3ccccc3)s2)SC(=S)N1Cc1ccc2c(c1)OCO2 | 31.2% (inactive)
32 | COc1ccc(NC2=C(I)C(=O)C(C)=C(C)C2=O)cc1 | 42.2% (inactive)
33 | COc1ccc(-c2nnc3c(/C=C/c4ccc(Br)cc4)nc4ccccc4n23)cc1 | -41.8% (active)
34 | C[C@H]1[C@@H](CC(=O)N[C@@H](Cc2coc3ccccc23)B(O)O)O[C@@H]2OC3(C)CC[C@H]4[C@H](C)CC[C@@H]1[C@@]24O3 | 17.1% (inactive)
35 | O=C(NNC(=S)NC(=O)c1ccccc1)c1ccc(OCc2nc3ccc(Cl)cc3[nH]2)cc1 | 0.779% (active)
36 | CC1=C(C)C(=O)C(NCCN2CCOCC2)=C(Br)C1=O | 100% (inactive)
37 | N#Cc1ccc(C(=O)NNC(=O)CSc2nc3sc4c(c3c(=O)n2-c2ccc(Cl)cc2)CCCC4)cc1 | 75.5% (inactive)
38 | CCCCCCCOc1ccc(S(=O)(=O)Nc2ccc(C)c(F)c2C(=O)O)cc1 | 95% (inactive)

tested on: COLO 205 colon; assay: as above; details: 10 µM unless noted

Row | SMILES | growth
39 | O=C(CSc1nc2ccccc2c(=O)[nH]1)Nc1ccccc1C(=O)O | 124% (inactive)
40 | Cn1cc(-c2cc(N)n3nc(-c4c[nH]c5ccccc45)cc3n2)c2ccccc21 | -88.6% (active)
41 | Cc1cccc(/C=C/c2ccc(NC(=S)NCCCCN(C)C)cc2)c1 | -69.5% (active)
42 | Cc1ccc(N=Nc2c(N)nn3c(-c4cc5ccccc5oc4=O)ccnc23)cc1 | 6.35% (active)
43 | O=C(Nc1nc2ccccc2s1)Nc1ccccc1Cl | 97.5% (inactive)
44 | COc1ccc(NC(=O)CSc2nnc(-c3ccc(-c4nc5ccc(Cl)cc5[nH]4)cc3)o2)cc1 | 69.4% (inactive)
45 | O=C1Nc2cc(-c3ccc(NS(=O)(=O)c4ccc(C(F)(F)F)cc4)cc3)ccc2/C1=C/c1ccc[nH]1 | 23.9% (inactive)
46 | COc1ccc(Nc2nnc(-c3c[nH]c4ccccc34)o2)cc1 | 113% (inactive)
47 | Cn1cc(-c2cc(N)n3nc(-c4c[nH]c5ccc(F)cc45)cc3n2)c2cccnc21 | -79.1% (active)
48 | O=C(NN1C(=O)/C(=C/C=C/c2ccc([N+](=O)[O-])o2)SC1=S)c1ccc([N+](=O)[O-])cc1 | -94.1% (active)
49 | CN1C(=O)/C(=C/c2ccco2)S/C1=N/c1nccs1 | 121% (inactive)
50 | N#C/C(=C/c1ccc([N+](=O)[O-])cc1)c1nnc(NC(=O)c2ccc(-n3c(=O)[nH]c4ccccc4c3=O)cc2)s1 | 122% (inactive)
51 | O=C(CSc1nnc(-c2ccc(-c3nc4ccc(Cl)cc4[nH]3)cc2)o1)Nc1ccccc1 | 75.9% (inactive)
52 | Cc1cccc(NCC(=O)N2CCN(c3ncnc4c3cnn4-c3ccccc3)CC2)c1 | 97.4% (inactive)
53 | O=C(N/N=C/c1ccc(Br)o1)c1[nH]c2ccc(Br)cc2c1-c1ccccc1 | -13.5% (active)
54 | CCCCCCCCc1ccc(C(=O)Nc2ccc(C)c(OP(=O)(O)O)c2)cc1 | 126% (inactive)
55 | Cn1cc(-c2cc3nc(-c4cn(C)c5ncc(Br)cc45)cc(N)n3n2)c2cc(F)ccc21 | 51.6% (inactive)
56 | O=C1Nc2ccccc2/C1=C/C(=O)c1cc2ccccc2oc1=O | -15.4% (active)
57 | c1n[nH]cc1-c1nc2ccc3cn[nH]c3c2c2c1CCCC2 | 102% (inactive)

Row | SMILES | growth
58 | CN1C(=O)C(O)(CC(=O)c2cc3ccccc3oc2=O)c2ccccc21 (stereo unspecified) | 114% (inactive)
59 | O=C(CCl)Nc1ccc(C(=O)/C=C/c2cc3ccccc3nc2Cl)cc1 | -64.4% (active) and 72.4% (inactive)
60 | Cc1cc(C2(c3cc(C)c(OCC(O)CNc4c(C)n(C)n(-c5ccccc5)c4=O)cc3C(C)C)OC(=O)c3ccccc32)c(C(C)C)cc1OCC(O)CNc1c(C)n(C)n(-c2ccccc2)c1=O (stereo unspecified) | 10.6% (inactive)
61 | Cn1cc(-c2cc(N)n3nc(-c4c[nH]c5ccccc45)cc3n2)c2cc(Br)ccc21 | -90.1% (active)
62 | CCC(=O)c1c2c(c3ccc4c5ccccc5ccc4n13)C(=O)c1ccccc1C2=O | 75.8% (inactive)
63 | CS(=O)(=O)Nc1cc(-c2ccc3ncnc(Nc4ccc(OCc5cccnc5)c(Cl)c4)c3c2)cnc1Cl | -73.5% (active)
64 | Cn1cc(-c2cc(N)n3nc(-c4c[nH]c5ccccc45)cc3n2)c2cc(Cl)ccc21 | -90.8% (active)
65 | COc1ccc(N=Nc2c(N)nn3c(N)c(C#N)c(-c4ccc(C)cc4)nc23)cc1 | 85.6% (inactive)
66 | COc1ccc(C(=O)/C=C/c2ccc3c(c2)OCCO3)cc1S(N)(=O)=O | 91.9% (inactive)
67 | CCCCC[C@@H]1C/C=C(\C)[C@@H](O)C(C)(C)C(=O)[C@@H](C)/C=C(\C)[C@@H]2C[C@H](O)C[C@](O)(CC(=O)O1)O2 | 37.6% (inactive)
68 | CC(C)(C)c1ccc(OCc2nc3ccccc3n2-c2cccc(N)c2)cc1 | 77.6% (inactive) and 114% (inactive)
69 | O=C1/C(=C/c2cnc(-c3ccccc3)s2)SC(=S)N1Cc1ccc2c(c1)OCO2 | 125% (inactive)
70 | COc1ccc(NC2=C(I)C(=O)C(C)=C(C)C2=O)cc1 | 123% (inactive)
71 | COc1ccc(-c2nnc3c(/C=C/c4ccc(Br)cc4)nc4ccccc4n23)cc1 | -53% (active)
72 | C[C@H]1[C@@H](CC(=O)N[C@@H](Cc2coc3ccccc23)B(O)O)O[C@@H]2OC3(C)CC[C@H]4[C@H](C)CC[C@@H]1[C@@]24O3 | 23% (inactive)
73 | O=C(NNC(=S)NC(=O)c1ccccc1)c1ccc(OCc2nc3ccc(Cl)cc3[nH]2)cc1 | -22.5% (active)
74 | CC1=C(C)C(=O)C(NCCN2CCOCC2)=C(Br)C1=O | 130% (inactive)
75 | N#Cc1ccc(C(=O)NNC(=O)CSc2nc3sc4c(c3c(=O)n2-c2ccc(Cl)cc2)CCCC4)cc1 | 110% (inactive)
76 | CCCCCCCOc1ccc(S(=O)(=O)Nc2ccc(C)c(F)c2C(=O)O)cc1 | 122% (inactive)

— PubChem BioAssay (NCI)
